Assay outcomes from PubChem BioAssay.
Hits are enriched below; roughly 5.4% of the tested compounds scored in any of these assays.
beta cell repl – MIN6 beta-cell proliferation induction | AID 2380 | hit rate 0.29% among 330,000 | MIN6 cells proliferation, ATPlite luminescence, 48 h; cells starved in 0.2% serum; 100% = growth in 10% serum | proliferation, % at 10 µM;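 active = compounds whose signal lies at least 3.5 SD above the mean of all wells on their plate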;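 also: 0% = DMSO-treated cells in low-serum medium and 100% = 10% serum control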
SMARCA2 activ – increases SMARCA2 function in MMTV reporter cells; MG213 cells, MMTV-luciferase reporter, dexamethasone, overnight; activation, % at 9.1 µM; hit rate 1% among 370,000; AID 652017; in the data active = activation above about 7.8%;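 also: 0% = vehicle wells and 100% = reference activator wells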
Granule exo inh – blocks lytic granule exocytosis; TALL-104 LAMP-1 surface exposure, flow cytometry; cells stimulated with thapsigargin and PMA; inhibition, % at 10 µM; hit rate 0.66% among 360,000; AID 651702;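 active = inhibition above about 55%, limit read from the data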
JMJD2C inh – human JMJD2C demethylase inhibition; GST-JMJD2C(1-420) H3K9me3 demethylation, DELFIA europium; Q9H3R0; AID 2099; hit rate 0.069% among 330,000; inhibition, % at 2.35 µM;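 active = more than half of a compound's replicate wells show inhibition beyond 50%, single wells judged on their own value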;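 also: signal counts dimethyl H3K9 product captured on neutravidin plate; 0% = median of DMSO wells and 100% = 0.3 times that DMSO median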
Target sequence (Q9H3R0 1-420 limits assumed): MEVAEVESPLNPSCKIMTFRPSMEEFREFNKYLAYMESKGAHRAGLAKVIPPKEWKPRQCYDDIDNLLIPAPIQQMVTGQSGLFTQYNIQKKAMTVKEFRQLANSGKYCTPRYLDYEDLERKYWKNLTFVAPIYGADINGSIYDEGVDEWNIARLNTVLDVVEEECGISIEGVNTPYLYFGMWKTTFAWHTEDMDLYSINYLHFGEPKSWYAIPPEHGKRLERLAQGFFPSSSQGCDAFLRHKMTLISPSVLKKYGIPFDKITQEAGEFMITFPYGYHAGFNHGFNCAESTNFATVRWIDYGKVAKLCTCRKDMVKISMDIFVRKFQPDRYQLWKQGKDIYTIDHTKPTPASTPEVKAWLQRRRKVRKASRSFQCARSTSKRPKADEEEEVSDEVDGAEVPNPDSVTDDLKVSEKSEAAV
ALR inh – inhibitors of human sulfhydryl oxidase ALR. hit rate 3.8% among 290,000. purified ALR, DTT oxidation, H2O2 HRP-luminol luminescence. P55789. inhibition, % (test concentration not listed);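 active = mean replicate inhibition above about 79%, with every replicate also reaching it, limit read from the data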
PfM18AAP inh – PfM18AAP enzyme inhibition; hit rate 1.2% among 290,000; AID 1822; recombinant PfM18AAP, H-Glu-NHMec fluorogenic cleavage; inhibition, % at 7.35 µM;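 active = inhibition above the campaign mean inhibition over all tested compounds plus 3 SD, cut at about 28% in these data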;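 also: 0% = plate median of test compound wells and 100% = 2 mM ZnCl2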
Numbers without * were called inactive.

How did Cc1ccc(NC(=O)c2cccc(N3C(=O)C4C5C=CC(C5)C4C3=O)c2)cc1C (configuration not stated) do in these assays?
beta cell repl: -0.3; SMARCA2 activ: -4.9; Granule exo inh: -0.1; JMJD2C inh: 2.3; ALR inh: -17.9; PfM18AAP inh: -2.2

How did Cc1cccc(/C=N/NC(=O)c2ccccc2OCc2cccc(Br)c2)n1 do in these assays?
beta cell repl: -2.5; SMARCA2 activ: -1.8; Granule exo inh: 74.5*; JMJD2C inh: -1.9; PfM18AAP inh: 7.3

Results for COC(=O)C1=C(C)N(C)C(=NCc2ccc(C(F)(F)F)cc2)NC1c1ccc(F)cc1 (configuration not stated) ?
SMARCA2 activ: -3.0

How did O=C(N/N=C/c1ccc(OC(=O)c2ccccc2)c([N+](=O)[O-])c1)c1ccc(O)cc1 do in these assays?
beta cell repl: -6.2; SMARCA2 activ: -0.8; Granule exo inh: -2.0; JMJD2C inh: 43.2; ALR inh: 94.0*; PfM18AAP inh: 6.3

Results for CCC1C(=O)N=C(SCC(=O)Nc2ccc(C(=O)OC)cc2)NC1=O (configuration not stated) ?
beta cell repl: -1.9; SMARCA2 activ: 4.9; Granule exo inh: 2.2; JMJD2C inh: 0.6; ALR inh: 99.2*; PfM18AAP inh: 5.1

Results for COC(=O)[C@@]12C[C@@H](CC(=O)NCc3ccc(C)o3)C(=O)N(Cc3ccc4c(c3)OCO4)C1=CCC(C)(C)C2 ?
SMARCA2 activ: -2.8; Granule exo inh: 1.3

What do the screens show for `CCOC(=O)c1c(-c2ccc(C)o2)csc1NC(=O)CN1CCCCC1`?
beta cell repl: -6.8; SMARCA2 activ: -0.9; Granule exo inh: 10.4; JMJD2C inh: 13.9; ALR inh: 6.5; PfM18AAP inh: -41.8

What do the screens show for `COc1ccc(-c2nc(CS(=O)CC(=O)NCCC3=CCCCC3)c(C)o2)cc1` (configuration not stated)?
beta cell repl: 0.6; SMARCA2 activ: 1.1; Granule exo inh: 18.8; JMJD2C inh: 1.7; ALR inh: 99.2*; PfM18AAP inh: -10.2

What do the screens show for `COC(=O)NNC(=O)c1ccc(C)c(Br)c1`?
beta cell repl: -1.6; SMARCA2 activ: 2.5; Granule exo inh: 2.6; JMJD2C inh: -7.4; ALR inh: 6.1; PfM18AAP inh: 3.0

How did CC12C=CC(C)(C3C(=O)NC(=O)C31)C1C3C(=O)NC(=O)C3C12 (configuration not stated) do in these assays?
SMARCA2 activ: 0.3

How did Cc1cc(F)ccc1C(=O)N1CCC(Oc2cccnc2)CC1 do in these assays?
SMARCA2 activ: -0.6

How did Oc1c(C=Nc2cccnc2)sc2ccccc12 do in these assays?
beta cell repl: -1.7; SMARCA2 activ: 7.9*; Granule exo inh: -2.9; JMJD2C inh: 11.6; ALR inh: 44.7; PfM18AAP inh: 5.5

How did O=C(CSc1nnc(CNC(=O)c2ccccc2F)o1)NCCc1ccccc1 do in these assays?
beta cell repl: -1.0; SMARCA2 activ: -1.8; Granule exo inh: 2.6; JMJD2C inh: 107.7*; ALR inh: -2.2; PfM18AAP inh: 9.8

How did Cc1cccc(Nc2nc(-c3ccc(O)cc3O)cs2)n1 do in these assays?
beta cell repl: -5.1; SMARCA2 activ: 5.0; Granule exo inh: 2.6; JMJD2C inh: 22.6; ALR inh: 96.8*; PfM18AAP inh: 14.2

Results for O=C(CSCc1ccccc1)N1CCN(c2cccc(C(F)(F)F)c2)CC1 ?
beta cell repl: -4.3; SMARCA2 activ: 0.3; Granule exo inh: 1.5; JMJD2C inh: -4.8; ALR inh: -14.0; PfM18AAP inh: 6.5

What do the screens show for `Nc1nc(N)c(N=O)c(OCC2CCCCC2)n1`?
beta cell repl: -0.8; SMARCA2 activ: 5.8; Granule exo inh: 13.6; JMJD2C inh: 0.4; ALR inh: 92.5*; PfM18AAP inh: 6.5

How did O=C1CCCC2=C1C(c1ccc(OS(=O)(=O)c3ccc(Cl)cc3)cc1)C1=C(CCCC1=O)O2 do in these assays?
beta cell repl: -5.2; SMARCA2 activ: -0.8; Granule exo inh: -4.4; JMJD2C inh: 56.9*; ALR inh: -5.6; PfM18AAP inh: 8.1

What do the screens show for `COc1ccc(OC)c(S(=O)(=O)NNC(=S)Nc2ccc3c(c2)OCO3)c1`?
beta cell repl: -0.4; SMARCA2 activ: 3.9; Granule exo inh: 9.1; JMJD2C inh: -4.2; ALR inh: 94.0*; PfM18AAP inh: 22.3

How did COc1ccc(-c2ccc3c(n2)CCCN3S(=O)(=O)c2c(C)noc2C)cc1 do in these assays?
SMARCA2 activ: -5.8

Results for CC(Sc1nc(N)cc(=O)[nH]1)C(=O)Nc1sc2c(c1C#N)CCCC2 (configuration not stated) ?
beta cell repl: -3.2; SMARCA2 activ: -6.5; Granule exo inh: -3.9; JMJD2C inh: 1.7; ALR inh: 92.2*; PfM18AAP inh: 0.1

How did O=C(N[C@@H](Cc1cccnc1)C(=O)N1CCC[C@H]1C(=O)NCCc1ccccc1Cl)c1ccc(Cl)cc1Cl do in these assays?
SMARCA2 activ: -3.8

Results for c1ccc(-c2noc(CN3CCN(c4ccccc4)CC3)n2)cc1 ?
beta cell repl: -2.0; SMARCA2 activ: 1.0; Granule exo inh: -1.0; JMJD2C inh: 0.5; ALR inh: 82.0*; PfM18AAP inh: 3.0
